From PubChem BioAssay (Tox21)
Records with an inconclusive call do not appear. Values without a mark were called inactive. The source made the active and inactive calls. The call rests on the fitted dose curve.

Molecular target: Peroxisome proliferator-activated receptor gamma (Homo sapiens) (UniProt P37231)
Experiment: qHTS assay to identify small molecule antagonists of the peroxisome proliferator-activated receptor gamma (PPARg) signaling pathway (AID 743191); further: nearly all actives have a fitted effect of over 30% in size
Conditions: HEK293H PPARg-UAS-bla, beta-lactamase ratio, antagonist, 17 h; series mostly up to 62.6 µM; ratio activity, negative = inhibition: at the top concentration
Source text: U.S. Tox21 Program National Center for Advancing Translational Sciences [NCATS] NIH Chemical Genomics Center [NCGC] U.S. Environmental Protection Agency [EPA] National Institutes of Environmental Health Sciences [NIEHS] National Toxicology Program [NTP] U.S. Food and Drug Administration [FDA] Tox21 Assay Overview: The peroxisome proliferator-activated receptors (PPARs) are lipid-activated transcription factors of the nuclear receptor superfamily with three distinct subtypes namely PPAR alpha, PPAR delta (also called PPAR beta) and PPAR gamma (PPARg). All these subtypes heterodimerize with Retinoid X receptor (RXR) and these heterodimers regulate transcription of various genes. PPAR-gamma receptor (glitazone receptor) is involved in the regulation of glucose and lipid metabolism. To identify the compounds that inhibit PPAR-gamma signaling, GeneBLAzer PPAR gamma UAS-bla HEK293H cell line (Invitrogen, Carlsbad, CA, USA) containing a beta-lactamase reporter gene under control of an Upstream Activator Sequence (UAS) was used to screen the Tox21 compound library.
Tox21 Assay Protocol Summary: PPARg-bla cells were dispensed at 3000 cells/6uL/well in 1536-well black wall/clear bottom plates using a Multidrop Combi (Thermo Fisher Scientific, Waltham, MA) dispenser. After the assay plates were incubated at 37C and 5% CO2 for 5 h, 23 nL of compounds dissolved in DMSO, positive controls or DMSO only was transferred to the assay plate by a Pintool station (Kalypsys, San Diego, CA). The assay plates were incubated at 37C for 17 h. After 1 uL of LiveBLAzerTM B/G FRET substrate was added using a Bioraptr Flying Reagent Dispenser (FRD) workstation (Beckman Coulter, Indianapolis, IN, USA), the plates were incubated at room temperature for 1 h, and fluorescence intensity was measured by an Envision plate reader (PerkinElmer, Shelton, CT).
On the % scale 0 is the no-effect control and ±100 the full control effect; potency means the concentration at half of the fitted maximal effect.

Sequence of Peroxisome proliferator-activated receptor gamma (Homo sapiens) (P37231 whole entry, looked up): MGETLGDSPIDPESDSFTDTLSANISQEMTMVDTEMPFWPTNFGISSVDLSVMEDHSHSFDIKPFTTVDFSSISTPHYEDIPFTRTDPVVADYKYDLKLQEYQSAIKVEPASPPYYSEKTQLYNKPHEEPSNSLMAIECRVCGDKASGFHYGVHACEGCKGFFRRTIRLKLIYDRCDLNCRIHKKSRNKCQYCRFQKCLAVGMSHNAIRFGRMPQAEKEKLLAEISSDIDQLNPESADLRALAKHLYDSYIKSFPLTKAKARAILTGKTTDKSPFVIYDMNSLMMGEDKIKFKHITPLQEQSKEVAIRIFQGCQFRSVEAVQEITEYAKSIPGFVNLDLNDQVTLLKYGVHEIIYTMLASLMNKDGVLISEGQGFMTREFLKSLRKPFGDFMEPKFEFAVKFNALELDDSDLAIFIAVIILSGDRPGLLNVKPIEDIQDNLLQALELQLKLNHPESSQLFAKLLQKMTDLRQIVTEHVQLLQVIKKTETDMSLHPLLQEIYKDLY

Row | Structure (SMILES) | ratio activity, negative = inhibition | Potency
1 | CCCCCCCCCCCCBr | 6.02% | 
2 | CC(C)(C)c1cc([N+](=O)[O-])cc(C(C)(C)C)c1O | -14.7% | 
3 | CNC(C)Cc1ccc2c(c1)OCO2 (stereo not given) | 13.6% [at 81.1 µM] | 
4 | COP(=S)(OC)Oc1cc(Cl)c(Br)cc1Cl |  | 43.6 µM (active)
5 | COc1cccc(C(=O)CCN[C@@H](C)[C@H](O)c2ccccc2)c1 | -29.3% | 
6 | CCCN(CCC)c1c([N+](=O)[O-])cc(S(N)(=O)=O)cc1[N+](=O)[O-] |  | 37 µM (active)
7 | CC(=O)c1cc(C(C)(C)C)cc2c1CCC2(C)C | 0.775% | 
8 | Cc1cc(C)cc(OP(=O)(Oc2cc(C)cc(C)c2)Oc2cc(C)cc(C)c2)c1 | -18.3% [at 81.1 µM] | 
9 | Oc1c(Cl)c(Cl)cc(Cl)c1Cl |  | 3.78 µM (active)
10 | Oc1ccc(C(=C(Cl)Cl)c2ccc(O)cc2)cc1 |  | 17.3 µM (active)
11 | CC(c1ccc(O)cc1)c1ccc(O)cc1 |  | 36.5 µM (active)
12 | CC(=O)Nc1ccc2c(c1)Cc1ccccc1-2 | 0.686% [at 81.1 µM] | 
13 | CN(C)CCc1c[nH]c2cccc(O)c12 | 10.7% [at 81.1 µM] | 
14 | CCN(CC)c1c([N+](=O)[O-])cc(C(F)(F)F)c(N)c1[N+](=O)[O-] | -11.8% | 
15 | COc1ccc(OC)c(CC(C)N)c1 (stereo not given) | 8.54% [at 81.1 µM] | 
16 | FC(Cl)(Cl)Cl | 4.42% | 
17 | Clc1ccc(C(c2ccc(Cl)cc2)C(Cl)(Cl)Cl)cc1 | 11.6% | 
18 | c1ccc2c(c1)[nH]c1cnccc12 | 7.82% | 
19 | Cc1cc(C(F)(C(F)(F)F)C(F)(F)F)ccc1NC(=O)c1cccc(I)c1C(=O)NC(C)(C)CS(C)(=O)=O | -7.77% | 
20 | CN(C)CCc1c[nH]c2ccc(O)cc12 | 14.7% [at 81.1 µM] | 

Row | Structure (SMILES) | ratio activity, negative = inhibition | Potency
21 | Cc1cc(C(C)(C)c2cc(C)c(O)c(C)c2)cc(C)c1O |  | 29.9 µM (active)
22 | CC(C)(C)OO | 5.98% | 
23 | CC(C)OS(C)(=O)=O | 1.3% [at 81.1 µM] | 
24 | Fc1cccc(Cl)c1CCl | -0.331% | 
25 | S=C=Nc1cccc2ccccc12 | -22.1% | 
26 | Clc1ccc(-c2ccc(Cl)c(Cl)c2Cl)c(Cl)c1Cl | 8.5% | 
27 | CC(=O)/C=C/c1ccc2c(c1)OCO2 |  | 12.4 µM (active)
28 | Fc1ccc(Oc2ccnc3cc(Cl)cc(Cl)c23)cc1 | 6.96% | 
29 | CC(C)CCCCCOC(=O)c1ccccc1C(=O)OCCCCCC(C)C | 4.62% | 
30 | O=c1[nH]c2ccccc2n1C1CCN(CCCC(c2ccc(F)cc2)c2ccc(F)cc2)CC1 |  | 34.7 µM (active)
31 | CC1(C)[C@H](C(=O)O[C@H](C#N)c2cccc(Oc3ccccc3)c2)[C@@H]1/C=C(\Cl)C(F)(F)F | 3.64% | 
32 | NNC(=O)c1ccccc1 | -2.94% [at 81.1 µM] | 
33 | Cc1c(Cl)c(=O)oc2cc(OP(=O)(OCCCl)OCCCl)ccc12 | -12.5% | 
34 | CC(C)OC(=S)S | -2.64% | 
35 | N#CNC#N | -1.05% [at 81.1 µM] | 
36 | CCCN(CCC)CCc1c[nH]c2ccccc12 | 7.57% [at 81.1 µM] | 
37 | CC(C)[C@H](C(=O)OC(C#N)c1cccc(Oc2ccccc2)c1)c1ccc(OC(F)F)cc1 (stereo not given in full) | 7.37% | 
38 | Clc1ccc(C(Cl)(Cl)Cl)c(Cl)c1 | -2.07% [at 81.1 µM] | 
39 | N#CCCSCCC#N | -8.14% | 
40 | CC(C)(C)C(O)/C(=C\c1ccc(Cl)cc1Cl)n1cncn1 (stereo not given) |  | 52.8 µM (active)
